Measurements as given in ChEMBL document CHEMBL3988442, “University of Dundee, Small-Polar-MMV Screening Library” (2021).
The whole screen tested about 38,000 compounds, of which about 1,200 (3.2%) showed an effect of 50% or more. The median lay at about -58%. What follows is part of a selection rich in strong results, with near analogues and random picks from the rest.

System: Plasmodium falciparum
Assay: Calibr Malaria Delayed Death Assay SOP
Type: functional, organism-based
Set-up: scale not given: in the data most compounds retested in dose-response had high values
Details: concentration 4.99e-06 (unit not given; other assays of the set use mol/L)

Structure (SMILES)	Percent Effect [%]
CCc1c(C)sc2ncnc(N3CC[C@@H](N4CCC(O)CC4)[C@H](O)C3)c12	74.53
Cc1ccc(CN(C)C(=O)CCn2c(=O)n(C)c3ccccc32)o1	-119.3
O=C(O)C(F)(F)F.O=C(O)C(F)(F)F.c1cncc(OC[C@]23COC[C@H]2CN(Cc2nccs2)C3)c1	-94
Cc1cc(C(F)(F)F)nc(CCNC(C)Cn2nc(C)cc2C)n1 (configuration not stated)	25.86
CCCN1C(=O)CC(N2CCN(c3ccc(F)cc3)CC2)C1=O (configuration not stated)	-22.99
Cc1cc(=O)n2nc(Oc3cc(Cl)cc(Cl)c3)sc2n1	-6.381
O=C1NCCCC[C@@H]1NC(=O)C1(N2CCCCC2)Cc2ccccc2C1	-107.8
COc1ccc(CNC(C)c2ccc(Cl)cc2)c(OC)c1OC (configuration not stated)	80.38
Fc1ccc(C2(CNCCc3cccs3)CCOC2)cc1 (configuration not stated)	43.71
Cc1ccc(CS(=O)(=O)N2Cc3c(CN(C)C)nn(C)c3C2)cc1.O=C(O)C(F)(F)F	28.75
O=C(CCN1CCCC1C1CCCCC1)N1CCc2sccc2C1 (configuration not stated)	58.84
COc1cccc(N2CCC(CNCc3cccc(C#N)c3)C2)c1 (configuration not stated)	-60.34
CN1CCC(C(=O)N2CCN(Cc3cccc(Cl)c3)CC2)CC1=O (configuration not stated)	-101.4
Cc1nc(NC2CCN(C(=O)C3CC3)CC2)c2cnn(C)c2n1	-160.6
CO[C@@H]1CC[C@H]2[C@H]1OCCN2Cc1ccccn1.O=C(O)C(F)(F)F.O=C(O)C(F)(F)F	-69.16
Cc1ccc(C(CCNCCCN(C)C)C2CCOC(C)(C)C2)cc1.O=C(O)C(=O)O (configuration not stated)	83.16
Cc1nc(N2CCCC2)nc2c1CCN(C(=O)C(C)C)CC2	-54.78
Cc1ccc2c(c1)CCC21CCN(C(=O)CN(C)C)CC1.O=C(O)C(F)(F)F	50.73
Cc1ccc2c(c1)C1(CCNCC1)CC2NC1CC1.Cl.Cl (configuration not stated)	73.32
Fc1cnc(N2CCCC3(CCN(c4ncccn4)C3)C2)nc1 (configuration not stated)	-118
CN1CCC(C(=O)N2CCCN(c3cccnn3)CC2)C1 (configuration not stated)	-4.513
CCC[C@H]1CN(Cc2cc(C)no2)C[C@@H]1NC(=O)C1(COC)CCC1	-58.42
COc1cccc(OCC2CCCN(Cc3ccncc3)C2)c1 (configuration not stated)	-55.12
COC(=O)N1CCCN(Cn2nc(C)c(Br)c2C)CC1	-78.94
CN(C)c1nc(N)nc(CN2CCCC2c2cccs2)n1 (configuration not stated)	52.44
Cl.OC(CNCc1ccccc1C(F)(F)F)c1ccccc1 (configuration not stated)	81.89

Structure (SMILES)	Percent Effect [%]
COc1ccccc1C(C)(C)NCc1ccco1	64.69
COCCNC(=O)NCc1ccc(OC(C)C)c(F)c1	-81.14
CN(C)C(=O)CN1CCN(Cc2coc(-c3cccc(F)c3)n2)CC1	-61.15
CCc1ccc(CN2CCC3(CC2)CN(c2cnn(C)c2)C(=O)CO3)o1.O=C(O)C(F)(F)F.O=C(O)C(F)(F)F	-59.96
CNC(=O)c1cc2c(nc1NCC(C)C)CCN(c1ccncn1)CC2.O=C(O)C(F)(F)F	13.05
CCOC(=O)N1CCN(c2nc(CCN)nc3sc(C)c(C)c23)CC1	65.93
CCc1ccccc1OCC(=O)N1CCOCC1c1ncon1 (configuration not stated)	-47.11
CCN1CCN(C2CCN(CCOc3ccc(F)cc3)CC2)C1=O	-7.395
COc1ccccc1CCN(C)Cc1nc(N)nc(N(C)C)n1	69.03
COc1ccc(C)cc1CC(=O)N1CC[C@@]2(CCCO2)[C@@H](O)C1	-95.97
Cc1nnc(CN2CCN(Cc3nccn3C)CC2)n1C	-20.51
CCn1cc(CN2CCCC(c3[nH]ncc3-c3ccc(C)cc3)C2)cn1 (configuration not stated)	60.35
O=C(Cn1ccc2ccc(Br)cc21)NC[C@@H]1CCCN2CCCC[C@H]12	78.77
COc1cccc(N2CCC(N3CCOC(C(F)(F)F)C3)CC2)c1 (configuration not stated)	-105.8
Cc1ccccc1CNCc1cc(Cl)ccc1O	74.83
O=C(O)C(F)(F)F.O=C(O)C(F)(F)F.OCCN1CC2(CCN(c3ccccc3)C2)C1	61.64
CCC1=NN2C(=N)/C(=C\c3cccn3-c3ccc(Cl)cc3)C(=O)N=C2S1	17.01
CCOCc1nc2c(c(N(C)Cc3snnc3C)n1)CCNCC2	-53.15
CN(Cc1cccc(F)c1)C(=O)CS(=O)(=O)Cc1c(Cl)cccc1Cl	82.58
CN(Cc1ccccc1)c1ncccc1CNC1CN2CCC1CC2 (configuration not stated)	62.39
CCN1CCO[C@@H]2CN(S(=O)(=O)c3cccs3)CC[C@@H]2C1.O=C(O)C(F)(F)F	37.95
CC(=O)N1CCCN(CC(C)(O)c2cccc(C(F)(F)F)c2)CC1 (configuration not stated)	-93.83
Cc1noc([C@@H]2C[C@@H]3CCN(c4nnc(C)s4)C[C@H]3O2)n1.O=C(O)C(F)(F)F	-44.29
CCn1cc(CNC2CCN(c3c(F)cccc3F)C2)cn1 (configuration not stated)	-15.51
CN(C)S(=O)(=O)N1CC[C@]2(O)CCN(Cc3cccc(F)c3)C[C@@H]2C1	18.33
CCn1cc(CN2CCC(c3[nH]ncc3S(C)(=O)=O)C2)cn1 (configuration not stated)	-50.8

Structure (SMILES)	Percent Effect [%]
Cn1cc(C(NCCc2ccccn2)c2cccc(F)c2)cn1 (configuration not stated)	-2.846
Cc1cccnc1[C@H](C)Nc1nc(-c2cccnc2)nc2c1CNC2	77.9
CNc1cc(C)nc(N2C[C@H](C3CC3)[C@@H](N)C2)n1	87.7
COc1cc(Cl)c(CN2CCC(C(N)=O)C2)cc1Cl (configuration not stated)	3.59
CC(C)(CN1CCC2(CCOCC2)CC1)N1CCOCC1	-173.8
CN1CC[C@H](N(Cc2ccccc2)C2COC2)C[C@H](O)C1	43.99
CCOCCN1CCN(CC(O)c2ccc(C(F)(F)F)cc2)CC1 (configuration not stated)	21.93
COc1ncccc1C1CC(=O)Nc2cc(NS(C)(=O)=O)ccc21 (configuration not stated)	-136.9
Cc1nc(C)c(S(=O)(=O)NC(=O)c2cccs2)s1	-74.76
COCCN1CCc2nc(SCc3ccc(F)cc3)[nH]c(=O)c2C1	-62.28
CS(=O)(=O)N1C[C@H]2CN(CC3CC3)C(=O)[C@H]2C1	-17.38
O=C(Nc1cccnc1-n1cc(Cl)cn1)C1CCCCC1	-29.97
Cc1nn(C)c(Cl)c1C1CCCN1C(=O)c1cccn1C (configuration not stated)	-34.06
FC(F)(F)c1ccc2nc([C@H]3CCN(C4CCC4)C3)[nH]c2c1	5.22
CC(C)(C)OC(=O)N1CCCc2ccc(NCc3ccon3)cc21	-36.28
O=C(NCCNC(=O)c1ccc(Br)cc1)c1ccc(O)cc1	27.41
CN1CCN(c2ccc(NC(=O)c3ccccn3)c(C(F)(F)F)c2)CC1	-41.85
CC(C)CN1C(=O)C2(CCN(Cc3ccoc3)C2)c2ccccc21.O=C(O)C(F)(F)F (configuration not stated)	-29.95
CN(Cc1ccc(-n2cccn2)cc1)c1cc(N)nc(N)n1	39.62
CC(C)N(C)Cc1cnc2n1CCN(Cc1cccc(C#N)c1)C2	10.5
COC(=O)CN1Cc2cc3c(cc2NCCC1=O)OCO3	-54.83
Cc1cn2c(n1)C(CNCc1cccc3c1OCO3)CCC2 (configuration not stated)	81.04
Cc1ccc(CN2CC[C@@H]3[C@@H](CO[C@H]3CN3CCN(C)CC3)C2)cc1.O=C(O)C(F)(F)F.O=C(O)C(F)(F)F.O=C(O)C(F)(F)F	-1.718
CCc1nc(CN2CCCC2C(=O)NC)cs1 (configuration not stated)	-71.78
CNC(=O)NC(C)c1c(F)cccc1Cl (configuration not stated)	-107.4
CN(CCCC1CCCO1)C(=O)c1cccc(C#N)c1 (configuration not stated)	-170.6

Structure (SMILES)	Percent Effect [%]
CC(C#N)CN(C)C(=O)CCNC(=O)OCC(F)(F)F (configuration not stated)	-88.17
COc1ccc(CN2CCC(C(N)=O)C2)c(Br)c1OC (configuration not stated)	-101
CCn1ccnc1CN(C)c1cc(C2CCCNC2)nc(C)n1 (configuration not stated)	-40.5
Cc1ccc(S(=O)(=O)N2CCC(N3CCCCC3)CC2)cc1C	64.64
CN1CCN(C(=O)c2cc3sccc3n2Cc2ccccc2F)CC1	29.89
N#Cc1ccc(CN2CCNC(=O)C2c2cccs2)cc1 (configuration not stated)	-98.76
CCn1cc(CNC(=O)CCc2nnc(-c3ccc(C)s3)o2)cn1	-44.03
COc1ccccc1OCC(=O)NCC(O)(c1cccs1)C1CC1 (configuration not stated)	-17.87
CCN(CC)CCn1cnc(-c2ccccc2)c1-c1ncc[nH]1	-50.85
CN(C)C(=O)N1CCN(CCn2nc3ccccn3c2=O)CC1	-59.88
COCCN1CCC(NCc2cccc(C)c2)C1 (configuration not stated)	-16.89
Cn1ccnc1CN1CCC(Cn2cc(-c3ccncc3)nn2)CC1	-74.11
CO[C@H]1CN(C(=O)OC(C)(C)C)CC1NCc1cc[nH]c1 (some centres not stated)	-107.9
CCCc1cncnc1N1CCC(NCc2ccc(O)cc2)CC1	48.9
O=C(COCC1CCCO1)N(Cc1cccnc1)c1ccc(F)cc1 (configuration not stated)	-38.29
O=C(Cc1ccc(F)cc1)NCC1CCN(Cc2ccsc2)CC1	35.08
CN(Cc1ccncc1)CC1CCCN(CCc2ccc(Cl)cc2)C1 (configuration not stated)	-30.31
Cc1cc2nc(CN(C)c3ccc(Cl)cc3)cc(=O)n2o1	-90.64
Cc1nnc(NCC2(c3ccccc3)CCC2)c(C#N)c1C	-38.66
CN(C)S(=O)(=O)N1CC[C@]2(O)CCN(CCCc3cccnc3)C[C@@H]2C1	-68.67
CCCc1noc(CN2CCC(C(=O)Nc3cnn(CC)c3)CC2)n1	-105
CCc1ccc(CN(C/C=C/c2ccccc2)CCOC)nc1	52.86
CCn1ncc2c1CCCC2NCC1=Cc2ccccc2OC1 (configuration not stated)	-139.8
N#Cc1ccc(CNC(=O)NC2CCN(CC(F)(F)F)C2)cc1 (configuration not stated)	-80.57
